Measured values: PubChem BioAssay (Tox21)
Several values for one entry are separate records, joined by “and”; a condition that tells them apart may be missing. Equal entries are not always repeated. Results filed as inconclusive are left out. A call without a number means that no potency is given here. The source holds several records for some structures; these can differ, active in one and inactive in another. Activity calls are given as the source filed them. Calls come from the whole dose curve; as a rule, active = well fitted cell-killing curve with a large enough effect in the repeat runs; inconclusive = weak or mixed curves, or effect the other way; inactive = flat fitted curve, though single readings scatter.

Assay: qHTS assay to identify small molecule agonists of the sonic hedgehog signaling (Shh) pathway - cell viability counter screen (AID 1259366); note: nearly all actives have a fitted effect of over 50% in size
Details: NIH/3T3 Gli1-Luc viability, CellTiter-Fluor, 24 h; series mostly up to 92.4 µM
Description: National Center for Advancing Translational Sciences [NCATS]
NIH Chemical Genomics Center [NCGC]
U.S. Environmental Protection Agency [EPA]
National Institutes of Environmental Health Sciences [NIEHS]
National Toxicology Program [NTP]
U.S. Food and Drug Administration [FDA]
The sonic hedgehog (Shh) pathway is essential for normal embryonic development. Dysregulation of the Shh pathway can cause severe developmental defects in organs. Therefore chemicals that interfere with the pathway are potential developmental toxicants. A cell line designated 3T3Gli1-Luc (DMB/OARSA/CFSAN/FDA, Laurel, MD), a NIH/3T3 derived clone containing stably integrated Gli1-Luc reporter is used to detect chemical interference of the Shh pathway, by changes in the expression of the firefly Luc gene under the control of the Gli1 transcriptional response element. This cell line was used to screen Tox21 libraries for identifying and prioritizing the potential developmental toxicants that interfere Shh pathway. The cytotoxicity of the compounds was tested in parallel by measuring the cell viability using CellTiter-Fluor assay system (Promega, Madison, WI) in the same wells.
Tox21 Assay Protocol Summary:
3T3 Gli1-Luc cells were dispensed at 2,000 per well in 5uL of culture medium into white solid bottom 1536-well plates (Greiner Bio-One, Monroe, NC) using a Multidrop Combi (Thermo Scientific, Waltham, MA) dispenser. The assay plates were incubated at 37 C and 5% CO2 for 4hr, and then 23nL of compounds dissolved in DMSO and positive control were transferred using a Pintool station (Wako, San Diego, CA). The assay plates were incubated at 37C and 5% CO2 for 24hr. For viability read, after 23hr of compound treatment, 1uL of CellTiter-Fluor reagent (Promega Corporation, Madison, WI) was added to each well of the assay plates using Flying Reagent Dispenser (FRD, Aurora Discovery, San Diego, CA) and incubated the assay plates at 37C for 1hr. The fluorescence signal was quantified using a ViewLux plate reader (Perkin Elmer, Shelton, CT).
Potency is the fitted concentration of half-maximal effect.

Row | SMILES | Potency
1 | CCC1(CC)C(=O)NC(=O)NC1=O | inactive
2 | CC(C)(C#N)C(C)(C)C#N | inactive
3 | C=CCOCC1CO1 (stereo not given) | inactive
4 | CCc1cnc(C2=NC(C)(C(C)C)C(=O)N2)c(C(=O)O)c1 (stereo not given) | inactive
5 | [Cl-].[Cl-].[Hg+2] | 682 nM (active) and 2.17 µM (active)
6 | O=C(NCNC(=O)NC1C(=O)NC(=O)N1CO)NC1C(=O)NC(=O)N1CO (stereo not given) | inactive
7 | O=C(Cc1ccccc1)c1ccccc1 | inactive
8 | CCCCCCCCP(=O)(O)O | inactive
9 | CCc1ccccc1N | inactive
10 | C=CC(=O)OCC | inactive
11 | Cc1nc2ccccc2c(=O)n1-c1ccccc1Cl | 10.6 µM (active)
12 | O=C1CC[C@@]2(O)[C@H]3Cc4ccc(O)c5c4[C@@]2(CCN3CC2CC2)[C@H]1O5 | inactive
13 | Cc1cnc(C2=NC(C)(C(C)C)C(=O)N2)c(C(=O)O)c1 (stereo not given) | inactive
14 | O=C(O)c1cc(Cl)ccc1Cl | inactive
15 | CC(C)(C)CC(C)(C)c1ccc(O)cc1 | 48.6 µM (active) and inactive
16 | O=C(Cl)OCCOCCOC(=O)Cl | inactive
17 | O=C(Cc1ccccc1)OCCc1ccccc1 | inactive
18 | Cc1ccc2c(C)cccc2c1 | inactive
19 | CC[N+]1(CCOC(=O)C(O)(c2ccccc2)c2ccccc2)CCCCC1 | inactive
20 | c1ccc2c(c1)-c1cccc3cccc-2c13 | inactive

Row | SMILES | Potency
21 | CC(Oc1cccc(Cl)c1)C(=O)O (stereo not given) | inactive
22 | CC(=O)NNc1ccccc1 | inactive
23 | Cc1ncc(C[n+]2csc(CCO)c2C)c(N)n1 | inactive
24 | CC1(C)CC(=O)CC(C)(C)N1[O] | inactive
25 | O=C(O)C(F)(F)C(F)(F)C(F)(F)C(F)(F)C(F)(F)F | inactive
26 | COc1ccccc1N1CCNCC1 | inactive
27 | CN1C(=O)CN=C(c2ccccc2)c2cc([N+](=O)[O-])ccc21 | inactive
28 | CCCCCCCCCCCCCCCl | inactive
29 | CN(C1CCCCC1)C1CCCCC1 | inactive
30 | O=[N+]([O-])/C=C/c1ccccc1 | 5.54 µM (active) and 10.9 µM (active)
31 | C[CH2][Hg][S]c1ccccc1C(=O)O | 1.72 µM (active) and 1.19 µM (active)
32 | CCSCc1ccccc1OC(=O)NC | inactive
33 | Oc1cccc(Cl)c1 | inactive
34 | C[C@H]1[C@@H]2Cc3ccc(O)cc3[C@@]1(C)CCN2C | inactive
35 | OC[P+](CO)(CO)CO | inactive
36 | CCCCC#N | inactive
37 | NP(N)(=O)NC(=O)c1ccc(F)cc1 | inactive
38 | O=C1NC(=O)C(=O)C(=O)N1 | inactive
39 | C=CC(=O)NC(C)(C)CC(C)=O | inactive
40 | CCC(C)(C)c1ccc(O)c(C(C)(C)CC)c1 | inactive
